BAZ2B inh: BAZ2B (human) inhibition | Q9UIF8 | Potency, µM (highest dose often 114 µM), actives largely listed as inhibitors | AlphaScreen BAZ2B-H3K14Ac peptide displacement | 360,000 compounds, 4.4% hits; note: nearly all actives have a fitted effect of over 60% in size
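Compounds, titrated to a top concentration of 110 uM, were incubated 30 min at room temperature with preformed BAZ2B/acetyl-K14 H3 peptide complex (50 nM each). Proximity signal was measured by AlphaScreen after 20 min with beads.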
JMJD2A Tudor inh: inhibitors of human JMJD2A Tudor domain; 390,000 compounds, 4.4% hits; O75164; AlphaScreen JMJD2A-Tudor / H3K4me3 peptide binding; AID 504339; Potency, µM (top dose mostly 114 µM), hits mostly inhibitors; note: nearly all actives have a fitted effect of over 50% in size
G9a block: inhibitors of human histone lysine methyltransferase G9a; G9a H3K9 monomethylation, AlphaScreen, 2 h; Potency, µM (highest dose often 102 µM), most hits filed as inhibitors; Q96KQ7; 350,000 compounds, 8.8% hits; note: nearly all actives have a fitted effect of over 75% in size
Target sequence (Q96KQ7 913-1193 limits assumed): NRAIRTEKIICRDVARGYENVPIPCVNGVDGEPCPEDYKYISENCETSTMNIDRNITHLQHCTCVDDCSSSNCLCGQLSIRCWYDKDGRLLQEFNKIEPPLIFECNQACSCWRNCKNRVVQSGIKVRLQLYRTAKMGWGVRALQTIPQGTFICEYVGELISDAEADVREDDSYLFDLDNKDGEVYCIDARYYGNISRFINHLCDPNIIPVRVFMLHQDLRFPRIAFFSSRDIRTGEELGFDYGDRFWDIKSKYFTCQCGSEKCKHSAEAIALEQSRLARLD
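Enzyme 20 nM + cpd, 15 min RT; add b-H3K9 pep 500 nM / SAM 20 uM; 2 h RT; anti-H3K9me1 Ab 0.5 ug/mL + SA donor / anti-rabbit acceptor beads 20 ug/mL each, 10 min; AlphaScreen read.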
PI5P4Ka inh: blocks human PI5P4K alpha kinase activity | max response, % | PI5P4Kalpha enzyme, ADP-Glo luminescence, 60 min; stronger effect = lower value | 330,000 compounds, 1.2% hits | P48426; active = max response of -50% or lower; inconclusive = between -30% and -50%; inactive = -30% or higher; note: value at the top dose of about 77 µM
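qHTS, 1536-well: enzyme/substrate mix, compound by pin tool, 5 microM ATP final; RT 60 min; ADP-Glo reagents 1 (45 min) then 2 (30 min); luminescence.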
L3MBTL1 inh: blocks human L3MBTL1; Q9Y468; AlphaScreen L3MBTL1–H3K9me1 peptide binding; Potency, µM (series often up to 57.1 µM), usual class: inhibitors; 230,000 compounds, 0.66% hits; AID 485360; note: nearly all actives have a fitted effect of over 60% in size
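Displacement of a biotinylated histone H3(1-15) peptide monomethylated at Lys9 (75 nM) from L3MBTL1 (50 nM) was measured by AlphaScreen after a 30 min room-temperature compound incubation; cefsulodin titration served as intraplate control.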
HP1b binding inh: blocks HP1-beta chromodomain binding to methylated histone tails | AlphaScreen HP1-beta / biotin-H3K9me3 peptide binding | Potency, µM (top dose mostly 114 µM), most hits filed as inhibitors | 390,000 compounds, 0.56% hits; note: nearly all actives have a fitted effect of over 70% in size
Target sequence (P83916 whole entry, looked up): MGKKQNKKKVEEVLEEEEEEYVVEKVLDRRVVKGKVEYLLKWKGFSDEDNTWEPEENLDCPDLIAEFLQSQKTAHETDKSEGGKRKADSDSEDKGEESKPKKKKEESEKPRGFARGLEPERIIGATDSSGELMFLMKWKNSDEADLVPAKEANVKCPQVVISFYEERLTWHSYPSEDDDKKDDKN
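AlphaScreen: HP1-beta (50 nM) preformed 30 min with biotin-H3(1-18)K9me3 peptide (50 nM) in PBS pH 7.4, 0.01% Tween-20. Compound added for 30 min at RT, then streptavidin donor/nickel chelate acceptor beads (10 ug/mL) for 30 min.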
Each line names hits and unclear results; the compound was inactive in the other large screens. Compounds with a hit are over-represented: about 11% of the library has one in this group of screens. Unless noted, calls come from the whole dose curve; as a rule, active = well fitted inhibition curve with a large enough effect; inconclusive = small, poorly fitted or top-dose-only effect; inactive = no such curve, though single readings can be large or run the other way.

Cc1ccc2occ(C3NC(C(=O)O)CS3)c(=O)c2c1 (stereo unspecified)	BAZ2B inh 50µM, G9a block 5µM
CCOC(=O)c1[nH]c2ccccc2c1NC(=S)Nc1cc(C)ccc1C	BAZ2B inh inconclusive, JMJD2A Tudor inh inconclusive, G9a block 44.7µM
S=C(NCCc1ccccc1)Nc1ccc(Nc2ccccc2)cc1	BAZ2B inh 8.9µM, JMJD2A Tudor inh 18µM, HP1b binding inh 11µM (no result: G9a block)
C/C(=N\N1C(=O)CSC1=S)c1ccc(Br)cc1	BAZ2B inh inconclusive, G9a block 40µM
CCc1ccc(N2CC(C(=O)Nc3ccc(S(=O)(=O)N4CCOCC4)cc3)CC2=O)cc1 (stereo unspecified)	G9a block 50µM
CCOCCCNc1nc(=S)[nH]c2cc(OC)c(OC)cc12	BAZ2B inh inconclusive, JMJD2A Tudor inh inconclusive, G9a block 35µM
NC(=O)N1CCC2(CC1)NC(=O)N(c1ccccc1)N2	G9a block 7.9µM
Cc1ccc(-c2cc(C(=O)O)c3ccccc3n2)c(C)c1	G9a block inconclusive
CCOC(=O)C1=C(CSc2nc(C)ccc2C#N)OC(N)=C(C#N)C1c1cccc(OC)c1OC (stereo unspecified)	BAZ2B inh 56µM, JMJD2A Tudor inh inconclusive, G9a block 7.1µM
CC(=O)Nc1cccc(-c2cc(NC=O)c3ncc(-c4cccc(C(C)=O)c4)n3c2)c1	PI5P4Ka inh -55.3 (no result: BAZ2B inh, JMJD2A Tudor inh, G9a block, L3MBTL1 inh, HP1b binding inh)
CCN(c1cccc(C)c1)S(=O)(=O)c1c(C)nc2sc(C)cn2c1=O	none (no result: PI5P4Ka inh, L3MBTL1 inh)
O=C1CN(C(=O)COC(=O)/C=C/c2ccco2)c2ccccc2N1	BAZ2B inh inconclusive, G9a block 45µM
C=Cc1ccc(Cn2c(=O)cc(C)c3c(C)nn(C)c32)cc1	none (no result: PI5P4Ka inh, L3MBTL1 inh)
CS/C(N)=N/N=C/c1c(O)ccc2ccccc12	G9a block 11µM
COc1ccc(OC)c(NC(=O)Cc2coc3ccc(C(C)C)cc23)c1	JMJD2A Tudor inh inconclusive (no result: PI5P4Ka inh, L3MBTL1 inh)
CCCCn1c(=O)c2oc3ccccc3c2n(CC(=O)Nc2cccc(Cl)c2C)c1=O	none (no result: PI5P4Ka inh, L3MBTL1 inh)
O=C(NN=C1CCN(Cc2ccccc2)CC1)c1cc(Br)ccc1O	G9a block inconclusive (no result: L3MBTL1 inh)
CN(C(=O)CSc1nnc(COc2ccccc2F)n1N)C1CCS(=O)(=O)C1 (stereo unspecified)	G9a block 20µM
CC(C)(c1ccccc1)c1ccc(OCC(O)CNC2CCN(Cc3ccccc3)CC2)cc1 (stereo unspecified)	BAZ2B inh 50µM, JMJD2A Tudor inh 2.8µM, G9a block 40µM, HP1b binding inh inconclusive
COc1ccc(Cl)cc1Nc1nc2ccc(C(=O)c3ccccc3)cc2n2cnnc12	none (no result: PI5P4Ka inh, L3MBTL1 inh)
COc1ccccc1C(=O)NNC(=O)C(=O)N1CCCCC1	BAZ2B inh inconclusive, JMJD2A Tudor inh inconclusive (no result: G9a block, L3MBTL1 inh)
O=C(CCS(=O)(=O)c1cc2c(cc1Cl)NC(=O)CO2)NCCc1ccc(Cl)cc1	none (no result: PI5P4Ka inh, L3MBTL1 inh)
CCN(CC)CCN(C(=O)C1CCCCC1)c1nc2cc3c(cc2s1)OCO3	JMJD2A Tudor inh inconclusive, G9a block inconclusive (no result: L3MBTL1 inh)
CC1CCCCN1C(=O)COC(=O)c1cccc(NS(=O)(=O)c2ccccc2)c1 (stereo unspecified)	G9a block 56µM
Cc1[nH]c2c([N+](=O)[O-])cccc2c1C	JMJD2A Tudor inh inconclusive, L3MBTL1 inh inconclusive (no result: G9a block)

Screening results (PubChem BioAssay)
